Bioassay records as filed in PubChem BioAssay.
Pf growth 96h = P. falciparum growth inhibition at 96 hours; 320,000 compounds, 6.9% hits; Potency, µM (doses to about 28.7 µM), inactives show at the top dose activity change, negative = inhibition, most hits filed as inhibitors; AID 504834; P. falciparum luciferase reporter growth, 96 h; also: potency is read from the fitted curve at half-maximal effect; % is scaled to controls: 0 for no effect and ±100 for the full control effect
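Plates of compound plus infected erythrocytes (2% hematocrit, 0.05% parasitemia final) incubate 96 hours, 37 C, 5% CO2. Detection reagent added; reduced luminescence from the parasites' luciferase reporter flags inhibition.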
HCMV inh = inhibitors of human cytomegalovirus; AID 1259415; activity change, negative = inhibition, % at 57.5 µM; 410,000 compounds, 4.5% hits; HFF cells, HCMV-luciferase reporter, 72 h; stronger effect = lower value; in the data active = activity change below about -60%; inconclusive = no clear call, values can overlap the other calls; inactive = above about -39%; also: % is scaled to controls: 0 for no effect and ±100 for the full control effect
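Screen run at 2 compound doses on HFFs infected with reporter HCMV, MOI 1 PFU/cell. Luciferase activity from cell lysates at 72 h post infection gave inhibition relative to buffer-only and Salinomycin wells.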
HCV inh = inhibitors of hepatitis C virus infection; Huh7.5.1 HCVcc-Cre infection, luciferase reporter, 44 h; Potency, µM (series often up to 41.8 µM), for the others: at the highest dose activity change, negative = inhibition, usual class: inhibitors; 340,000 compounds, 3.4% hits; AID 651820; also: potency is read from the fitted curve at half-maximal effect; % is scaled to controls: 0 for no effect and ±100 for the full control effect
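Whole-lifecycle infectious HCVcc-Cre system; cells 1,000/well, compound then virus (~0.5 moi) added 4 h after plating, 44 h culture. Luciferase read 15 sec following 15 min substrate incubation, room temp.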
Shiga inhibitor = inhibitors of Shiga toxin in Vero cells; Vero cells, Shiga toxin protein synthesis inhibition reporter; inhibition, % at 38.7 µM; 290,000 compounds, 9.2% hits; AID 2315; in the data active = inhibition mostly above about 28%, no sharp cut-off; inactive = mostly below about 43%; also: 0% is about no effect
Pf growth 48h = inhibits P. falciparum growth in the first generation, 48 h. Potency, µM (doses to about 28.7 µM), for the others: top-dose activity change, negative = inhibition, hits mostly inhibitors. P. falciparum luciferase growth in erythrocytes, 48 h. 310,000 compounds, 5.9% hits; also: potency is read from the fitted curve at half-maximal effect; % is scaled to controls: 0 for no effect and ±100 for the full control effect
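Cell-based growth assay: transgenic P. falciparum expressing firefly luciferase, cultured in red cells within RPMI 1640 containing 0.5% w/v Albumax, 24 mM bicarbonate and gentamycin. A drop in luciferase activity indicates inhibition.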
CHX counter = counter-screen hit for Shiga toxin inhibitors, cycloheximide | 300,000 compounds, 12% hits | AID 2314 | max response, % | cell reporter, cycloheximide protein synthesis inhibition counterscreen; in the data active = max response mostly above about 13%, no sharp cut-off; inactive = mostly below about 14%; also: read at 38.3 µM for the half of the compounds with a filed dose; 0% is about no effect
Active calls of the source: *; ? = inconclusive; · = not tested or not shown; [ ] = remark or other dose. Only some compounds are listed: those with a hit (about 21% of all), similar ones and a draw of the others. Unless noted, calls follow the shape of the dose curve; as a rule, active = well fitted inhibition curve with a large enough effect; inconclusive = small, poorly fitted or top-dose-only effect, or another doubt; inactive = no such curve, though single readings can be large or run the other way.

SMILES	Pf growth 96h	HCMV inh	HCV inh	Shiga inhibitor	Pf growth 48h	CHX counter
COc1ccccc1CC(=O)NNC(=O)CN(C)S(=O)(=O)c1ccc(Cl)cc1	3.2%	-1.4	-2.7%	·	13.3%	·
CC(=O)Nc1ccc(S(=O)(=O)N2CCN(C(=O)c3ncoc3-c3ccccc3)CC2)cc1	-0.2%	-34.0	?	-5.1	10.0%	-2.0
NC(=O)C(c1ccccc1)c1ccc(C(=O)c2ccccc2)cc1 (stereo unspecified)	56.4%	20.2	0.0%	-6.3	16.9%	-2.8
Cc1ccc(SCC(=O)NCC(C)C)cc1	38.3%	-8.2	15.9%	44.0*	74.6%	12.3
O=C(CSc1nc(C2CC2)nc2ccccc12)Nc1ccccc1N1CCOCC1	17.7%	-72.0*	?	13.0	?	-2.4
COC1=C(C)C(=O)C2=C(C1=O)C1C3CC4=C(C(=O)C(OC)=C(C)C4=O)C(CNC(=O)C(C)=O)N3C(C#N)C(C2)N1C (stereo unspecified)	·	-97.3*	?	·	·	·
CCOCCCNC(=O)C(c1ccc(C)cc1)N(Cc1ccc2c(c1)OCO2)C(=O)c1ccc(NC(C)=O)cc1 (stereo unspecified)	·	-0.8	·	·	·	·
CC(=O)Nc1ccc(NC(=O)C2CCCN2C(=O)Nc2ccccc2[N+](=O)[O-])cc1 (stereo unspecified)	18.1%	1.5	2.2%	2.6	8.0%	-2.8
Cc1cc(C)nc(N2CCCC(C(=O)Nc3ccc4nc(C)c(C)nc4c3)C2)n1 (stereo unspecified)	·	14.6	5.62µM*	-10.6	11.7µM*	-4.3
Cc1c(C)c2ccc(O[C@@H]3O[C@H](CO)[C@H](O)[C@H](O)[C@H]3O)cc2oc1=O	28.4%	8.8	4.7%	-14.4	19.4%	8.2
COc1ccc(-c2cc(-c3ccccc3)c(C#N)c(S(C)(=O)=O)n2)cc1	?	-65.7*	25.9%	-8.0	·	-1.8
CC(=O)Nc1scc(C)c1-c1nc2ccccc2s1	0.0%	82.8	-71.5%	3.6	?	7.7
O=c1c(-c2ccc(O)cc2)coc2cc(OC3OC(CO)C(O)C(O)C3O)ccc12 (stereo unspecified)	2.9%	?	22.9%	42.5*	-15.5%	19.8*
COc1ccc(C(=O)C2CCCN(Cc3cccn3-c3nccs3)C2)cc1F (stereo unspecified)	0.3%	-64.5*	-24.7%	-11.8	?	-1.3
Cc1cccc(N2CCN(C(=O)c3ccc(Cl)c(S(=O)(=O)NCc4ccco4)c3)CC2)c1C	?	-1.8	10µM*	1.7	·	7.8
Cc1ccc(C(=O)Nc2ccc3c(c2)OCO3)cc1S(=O)(=O)N1CCOCC1	?	72.0	?	106.6*	-24.5%	29.4*
CCc1ccc(C(=O)COC(=O)c2cncc(Br)c2)cc1	52.1%	-36.9	-19.8%	32.8	16.5µM*	39.9*
CSc1nsc(/C=C/Nc2ccc(O)cc2C)c1C#N	?	21.0	?	27.7	?	28.3*
CCOC(=O)Cc1csc(NC(=S)NC(=O)c2cccc([N+](=O)[O-])c2)n1	16.0%	7.9	2.3%	-5.7	-0.1%	-2.6
CCCCCCOc1ccc(CN2CCN(CC)CC2)cc1	249.5%	-75.3*	?	140.0*	·	54.6*
COc1ccc(CCNC(=O)COc2ccc3c(C)cc(=O)oc3c2)cc1OC	2.94µM*	-10.7	-2.8%	-3.4	12.4%	-3.8
Cn1c(=O)nc2n(Cc3ccccc3)c3ccccc3cc-2c1=O	?	-9.8	-5.5%	5.8	3.7%	-1.0
O=C(CNS(=O)(=O)c1ccccc1)N1CCN(Cc2ccccc2)CC1	18.1%	1.0	16.7%	36.5	-6.6%	13.0
CCCc1nnc(NC(=O)CCC(=O)N2CCN(Cc3ccc(Cl)cc3)CC2)s1	11.7µM*	-2.3	?	-5.8	-24.1%	-7.4
Cc1cccc(C)c1[N+](=O)[O-]	·	8.2	·	·	·	·
SMILES	Pf growth 96h	HCMV inh	HCV inh	Shiga inhibitor	Pf growth 48h	CHX counter
CCCCOC(=O)c1ccc(NC(=O)c2cc(-c3cccs3)on2)cc1	·	9.9	·	·	·	·
Cc1ccc(C)c(NC(=O)N2CCC(CN3CCOCC3)CC2)c1	·	89.8	·	·	·	·
COC(=O)c1sc(-c2ccccc2)cc1NC(C)=O	55.5%	47.1	8.91µM*	-15.0	-2.1%	5.6
CCOC(=O)CN1C(=O)C(Sc2n[nH]c(-c3cccc(C)c3)n2)CCc2ccccc21 (stereo unspecified)	9.28µM*	-30.7	-27.3%	-18.8	13.1µM*	-5.0
COCCC(=O)N1CCC(Oc2ccc(C(=O)NCCc3cnn(C)c3)cc2)CC1	102.1%	-7.7	23.8%	-4.7	12.5%	4.8
COc1ccc(C2C(C(=O)N3CCC(C(N)=O)CC3)CC(=O)N2c2ccc(OC)cc2)cc1 (stereo unspecified)	5.22µM*	9.3	2.0%	-3.6	?	6.1
Cc1ccc(NC(=O)COc2ccc3oc4c(c3c2)CCCC4)cc1C	·	-4.5	·	·	·	·
COc1ccccc1NS(=O)(=O)c1ccc(C(=O)Nc2ncccc2O)cc1	?	·	5.4%	·	4.65µM*	·
O=C(c1ccc(-c2ccc([N+](=O)[O-])cc2)o1)N1CCN(S(=O)(=O)c2cccs2)CC1	22.9%	-60.6*	7.5%	·	17.8%	·
CCOC(=O)c1ccc(N=C2SC(C(=O)Nc3ccccc3)CC(=O)N2C)cc1 (stereo unspecified)	·	7.1	·	·	·	·
COCCOC(=O)C1=C(C)N(c2ccccc2)C(=O)NC1c1cccc([N+](=O)[O-])c1 (stereo unspecified)	-52.4%	16.0	-3.7%	-7.4	?	-5.3
O=[N+]([O-])c1ccc2c(c1)nc1n2CCN(c2ccccc2)C1	?	?	-22.7%	29.0*	?	37.2*
CCCc1nc2ccccc2n2c(-c3ccccc3)c3c(=O)n(C)c(=O)n(C)c3c12	·	106.2	·	·	·	·
CC(CCc1ccccc1)NC(=O)COC(=O)c1ccc(NC(N)=O)cc1 (stereo unspecified)	-20.6%	-71.0*	-12.9%	2.6	?	-5.6
N#CCC1(O)C(=O)N(Cc2ccccc2)c2ccccc21 (stereo unspecified)	·	15.0	·	·	·	·
CN1CCN(c2ccc(Cl)cc2NC(=O)c2cccc(S(=O)(=O)N(C)C)c2)CC1	·	-1.9	?	7.7	?	5.9
CCc1cc2c(-c3ccccc3)cc(=O)oc2cc1OCC(C)=O	13.1µM*	16.2	?	·	-23.6%	-2.7
CCC(C)NC(=O)c1cn(CC)c2ccc(S(=O)(=O)N3CCCCCC3)cc2c1=O (stereo unspecified)	13.1µM*	-39.8	-2.9%	-5.6	?	-2.0
COc1ccc(CC(=O)NNC(=O)c2ccc(NC(C)=O)cc2)cc1	18.8%	-16.2	12.6%	-2.8	12.6%	-4.0
CN(C(=O)COC(=O)CCC(=O)c1ccc(Cl)cc1)c1c(N)n(Cc2ccccc2)c(=O)[nH]c1=O	2.08µM*	-29.2	16.2%	·	20.4%	·
CCCn1cc(CN2CCCC(C(=O)c3ccc4c(c3)OCO4)C2)c(C)n1 (stereo unspecified)	-23.8%	0.0	-10.0%	13.0	-0.7%	-3.2
